# In article PMC7862700, “An all-to-all approach to the identification of sequence-specific readers for epigenetic DNA modifications on cytosine”:
# Key:
# Test in all cases: DAPPL (digital affinity profiling via proximity ligation, sequencing); 10 mM Tris-HCl pH 7.5, 50 mM NaCl, 1 mM DTT, 4% glycerol, room temperature, 30 min; GST-TFs on glutathione beads, 16-mer random dsDNA library, 0.1% formaldehyde crosslink after washing; high values mean tight binding
# [1] = biological target: T1, FLI1 (Homo sapiens, UniProt Q01543 1-452); details: protein: recombinant; tags: N-terminal GST; dsDNA, one strand shown
# T1 sequence: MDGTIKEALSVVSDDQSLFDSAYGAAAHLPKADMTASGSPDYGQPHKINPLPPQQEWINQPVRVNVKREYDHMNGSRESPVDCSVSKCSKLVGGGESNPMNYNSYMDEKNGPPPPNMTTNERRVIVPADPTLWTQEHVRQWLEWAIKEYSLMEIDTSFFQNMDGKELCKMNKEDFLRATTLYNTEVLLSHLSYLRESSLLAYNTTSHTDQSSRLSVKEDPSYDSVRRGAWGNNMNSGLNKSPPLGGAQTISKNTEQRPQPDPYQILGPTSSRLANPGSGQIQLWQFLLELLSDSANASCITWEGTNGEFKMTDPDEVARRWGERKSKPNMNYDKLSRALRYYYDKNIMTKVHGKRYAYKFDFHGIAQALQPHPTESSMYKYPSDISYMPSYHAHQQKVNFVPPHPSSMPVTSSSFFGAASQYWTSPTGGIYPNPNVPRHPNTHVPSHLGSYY
# Procedure, shortened: (§1)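 A tag-only sample was pooled with DNA-barcoded human transcription factors that had been expressed in yeast as GST fusions and captured on glutathione beads. The pools were incubated for 30 min at room temperature with 200 nmole of a random double-stranded 16-mer DNA library in Tris/NaCl/DTT/glycerol buffer, then washed, crosslinked with 0.1% formaldehyde, proximity-ligated (BsaI/T4 ligase, 1 h, 37 °C), PCR-amplified and sequenced on an Illumina NextSeq500. Binding signal is each hexamer's read frequency for a factor divided by its frequency for the tag-only sample.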
# [2] = biological target: T2, ELK1 (Homo sapiens, UniProt P19419 1-428); details: protein: recombinant; tags: N-terminal GST; dsDNA, one strand shown
# T2 sequence: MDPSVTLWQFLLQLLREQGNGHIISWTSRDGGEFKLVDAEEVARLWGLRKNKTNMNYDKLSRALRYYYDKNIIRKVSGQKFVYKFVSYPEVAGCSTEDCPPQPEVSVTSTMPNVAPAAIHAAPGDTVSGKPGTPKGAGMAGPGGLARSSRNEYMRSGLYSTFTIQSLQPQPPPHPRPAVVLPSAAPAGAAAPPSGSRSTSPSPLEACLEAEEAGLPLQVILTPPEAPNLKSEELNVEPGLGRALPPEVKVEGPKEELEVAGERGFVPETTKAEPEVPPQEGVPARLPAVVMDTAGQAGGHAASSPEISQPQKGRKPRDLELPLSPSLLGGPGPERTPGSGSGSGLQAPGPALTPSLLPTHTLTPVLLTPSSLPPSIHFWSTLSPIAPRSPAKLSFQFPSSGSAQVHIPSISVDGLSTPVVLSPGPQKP
# Procedure, shortened: as §1
# [3] = biological target: T3, GABPA (Homo sapiens, UniProt Q06546 1-454); details: protein: recombinant; tags: N-terminal GST; dsDNA, one strand shown
# T3 sequence: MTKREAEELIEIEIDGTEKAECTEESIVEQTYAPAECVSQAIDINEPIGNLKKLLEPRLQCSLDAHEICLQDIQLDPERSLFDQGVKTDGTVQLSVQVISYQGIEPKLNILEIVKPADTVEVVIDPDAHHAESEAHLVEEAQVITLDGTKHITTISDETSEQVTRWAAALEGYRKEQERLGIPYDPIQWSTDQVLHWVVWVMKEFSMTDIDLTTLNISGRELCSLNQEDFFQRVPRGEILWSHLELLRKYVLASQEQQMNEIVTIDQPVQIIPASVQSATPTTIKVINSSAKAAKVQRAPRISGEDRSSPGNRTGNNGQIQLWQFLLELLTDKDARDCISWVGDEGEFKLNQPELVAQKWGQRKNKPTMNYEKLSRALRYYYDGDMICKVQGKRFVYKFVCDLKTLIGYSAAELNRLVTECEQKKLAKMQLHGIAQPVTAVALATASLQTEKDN
# Procedure, shortened: as §1
# [4] = biological target: T4, ERG (Homo sapiens, UniProt P11308 1-479); details: protein: recombinant; tags: N-terminal GST; dsDNA, one strand shown
# T4 sequence: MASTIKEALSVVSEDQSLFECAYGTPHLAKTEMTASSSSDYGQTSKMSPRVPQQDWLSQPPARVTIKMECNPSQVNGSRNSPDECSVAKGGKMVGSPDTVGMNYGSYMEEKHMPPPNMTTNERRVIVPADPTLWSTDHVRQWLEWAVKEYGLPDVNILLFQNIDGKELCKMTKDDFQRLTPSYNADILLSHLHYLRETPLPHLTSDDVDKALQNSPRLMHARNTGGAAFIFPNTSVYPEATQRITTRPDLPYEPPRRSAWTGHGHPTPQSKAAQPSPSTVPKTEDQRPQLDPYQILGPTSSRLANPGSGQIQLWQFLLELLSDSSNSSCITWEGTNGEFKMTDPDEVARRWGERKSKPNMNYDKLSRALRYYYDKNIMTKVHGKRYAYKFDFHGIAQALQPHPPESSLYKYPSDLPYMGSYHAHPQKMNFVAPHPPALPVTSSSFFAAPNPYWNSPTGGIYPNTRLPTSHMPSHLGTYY
# Procedure, shortened: as §1
# [5] = biological target: ELF1 (Homo sapiens, UniProt P32519 1-619); details: protein: recombinant; tags: N-terminal GST; dsDNA, one strand shown
# Chain of ELF1 (P32519 whole entry): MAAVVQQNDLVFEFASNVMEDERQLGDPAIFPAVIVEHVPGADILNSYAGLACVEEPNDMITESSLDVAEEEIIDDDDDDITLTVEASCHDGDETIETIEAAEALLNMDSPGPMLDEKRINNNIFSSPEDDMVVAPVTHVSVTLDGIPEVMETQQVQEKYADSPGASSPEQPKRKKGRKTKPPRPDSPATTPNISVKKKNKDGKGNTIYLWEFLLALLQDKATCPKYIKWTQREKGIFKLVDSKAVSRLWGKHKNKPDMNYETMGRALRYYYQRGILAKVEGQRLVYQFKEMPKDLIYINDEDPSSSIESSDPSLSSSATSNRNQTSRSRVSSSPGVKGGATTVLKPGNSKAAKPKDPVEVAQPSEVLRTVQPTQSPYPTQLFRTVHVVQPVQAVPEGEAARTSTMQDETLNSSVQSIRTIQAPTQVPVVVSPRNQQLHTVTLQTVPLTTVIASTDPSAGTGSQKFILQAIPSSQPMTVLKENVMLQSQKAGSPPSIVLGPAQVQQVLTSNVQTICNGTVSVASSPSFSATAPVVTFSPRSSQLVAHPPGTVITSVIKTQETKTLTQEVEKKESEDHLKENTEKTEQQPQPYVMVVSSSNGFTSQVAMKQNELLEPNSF
# Procedure, shortened: as §1
# [6] = biological target: T5, EHF (Homo sapiens, UniProt Q9NZC4 1-300); details: protein: recombinant; tags: N-terminal GST; dsDNA, one strand shown
# T5 sequence: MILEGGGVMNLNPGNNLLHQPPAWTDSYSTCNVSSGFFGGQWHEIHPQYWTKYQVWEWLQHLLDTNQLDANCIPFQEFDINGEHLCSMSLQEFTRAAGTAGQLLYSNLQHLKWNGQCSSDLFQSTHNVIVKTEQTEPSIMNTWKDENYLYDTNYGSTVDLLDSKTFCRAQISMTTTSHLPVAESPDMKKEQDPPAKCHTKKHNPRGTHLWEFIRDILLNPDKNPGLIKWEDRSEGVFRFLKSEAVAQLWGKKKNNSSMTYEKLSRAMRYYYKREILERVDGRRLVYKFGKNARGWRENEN
# Procedure, shortened: as §1
# [7] = biological target: SPI1 (Homo sapiens, UniProt P17947 1-270); details: protein: recombinant; tags: N-terminal GST; dsDNA, one strand shown
# Procedure, shortened: as §1
# [8] = biological target: SPIB (Homo sapiens, UniProt Q01892 1-262); details: protein: recombinant; tags: N-terminal GST; dsDNA, one strand shown
# Chain of SPIB (Q01892 whole entry): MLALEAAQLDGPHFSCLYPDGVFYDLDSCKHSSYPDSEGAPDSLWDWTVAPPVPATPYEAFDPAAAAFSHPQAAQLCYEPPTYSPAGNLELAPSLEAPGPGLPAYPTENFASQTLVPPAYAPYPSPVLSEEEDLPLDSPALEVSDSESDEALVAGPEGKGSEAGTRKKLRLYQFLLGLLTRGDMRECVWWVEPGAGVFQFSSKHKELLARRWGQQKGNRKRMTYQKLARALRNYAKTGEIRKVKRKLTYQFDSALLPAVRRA
# Procedure, shortened: as §1
# [9] = biological target: T6, ELK3 (Homo sapiens, UniProt P41970 1-407); details: protein: recombinant; tags: N-terminal GST; dsDNA, one strand shown
# T6 sequence: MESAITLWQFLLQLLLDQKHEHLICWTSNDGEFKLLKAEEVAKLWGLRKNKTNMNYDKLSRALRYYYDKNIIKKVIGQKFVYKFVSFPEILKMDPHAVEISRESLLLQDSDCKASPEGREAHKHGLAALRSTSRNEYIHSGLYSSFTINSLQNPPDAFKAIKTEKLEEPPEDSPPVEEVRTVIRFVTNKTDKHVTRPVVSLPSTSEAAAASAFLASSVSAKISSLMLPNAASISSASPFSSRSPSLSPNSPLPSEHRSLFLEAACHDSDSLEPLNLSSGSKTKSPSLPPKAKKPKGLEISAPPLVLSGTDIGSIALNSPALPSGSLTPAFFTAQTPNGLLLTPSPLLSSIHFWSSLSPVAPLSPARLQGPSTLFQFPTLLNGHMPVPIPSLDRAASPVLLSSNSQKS
# Procedure, shortened: as §1
# [10] = biological target: T7, FEV (Homo sapiens, UniProt Q99581 1-238); details: protein: recombinant; tags: N-terminal GST; dsDNA, one strand shown
# T7 sequence: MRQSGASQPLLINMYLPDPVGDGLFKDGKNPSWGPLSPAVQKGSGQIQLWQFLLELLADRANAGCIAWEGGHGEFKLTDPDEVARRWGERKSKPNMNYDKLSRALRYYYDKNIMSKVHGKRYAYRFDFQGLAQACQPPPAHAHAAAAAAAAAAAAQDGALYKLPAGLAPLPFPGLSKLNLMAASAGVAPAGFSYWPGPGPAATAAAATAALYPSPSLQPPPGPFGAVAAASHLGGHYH
# Procedure, shortened: as §1
# [11] = biological target: ETV5 (Homo sapiens, UniProt P41161 1-510); details: protein: recombinant; tags: N-terminal GST; dsDNA, one strand shown
# Chain of ETV5 (P41161 whole entry): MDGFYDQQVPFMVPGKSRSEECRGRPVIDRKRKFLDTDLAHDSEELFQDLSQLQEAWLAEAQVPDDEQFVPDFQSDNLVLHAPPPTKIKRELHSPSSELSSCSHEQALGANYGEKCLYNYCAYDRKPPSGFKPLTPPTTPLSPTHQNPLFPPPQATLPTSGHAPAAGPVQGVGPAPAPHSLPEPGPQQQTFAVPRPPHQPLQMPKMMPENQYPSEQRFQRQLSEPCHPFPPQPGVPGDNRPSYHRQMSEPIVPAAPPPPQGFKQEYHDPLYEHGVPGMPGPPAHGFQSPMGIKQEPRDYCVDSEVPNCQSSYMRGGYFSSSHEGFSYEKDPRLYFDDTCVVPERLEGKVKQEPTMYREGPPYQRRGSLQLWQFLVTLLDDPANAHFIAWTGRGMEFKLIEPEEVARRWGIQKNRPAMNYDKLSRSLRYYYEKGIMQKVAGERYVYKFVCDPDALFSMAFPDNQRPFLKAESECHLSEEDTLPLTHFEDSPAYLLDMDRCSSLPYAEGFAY
# Procedure, shortened: as §1
# [12] = biological target: HSF1 (Homo sapiens, UniProt Q00613 1-529); details: protein: recombinant; tags: N-terminal GST; chain copies: 3; dsDNA, one strand shown
# Chain of HSF1 (Q00613 whole entry): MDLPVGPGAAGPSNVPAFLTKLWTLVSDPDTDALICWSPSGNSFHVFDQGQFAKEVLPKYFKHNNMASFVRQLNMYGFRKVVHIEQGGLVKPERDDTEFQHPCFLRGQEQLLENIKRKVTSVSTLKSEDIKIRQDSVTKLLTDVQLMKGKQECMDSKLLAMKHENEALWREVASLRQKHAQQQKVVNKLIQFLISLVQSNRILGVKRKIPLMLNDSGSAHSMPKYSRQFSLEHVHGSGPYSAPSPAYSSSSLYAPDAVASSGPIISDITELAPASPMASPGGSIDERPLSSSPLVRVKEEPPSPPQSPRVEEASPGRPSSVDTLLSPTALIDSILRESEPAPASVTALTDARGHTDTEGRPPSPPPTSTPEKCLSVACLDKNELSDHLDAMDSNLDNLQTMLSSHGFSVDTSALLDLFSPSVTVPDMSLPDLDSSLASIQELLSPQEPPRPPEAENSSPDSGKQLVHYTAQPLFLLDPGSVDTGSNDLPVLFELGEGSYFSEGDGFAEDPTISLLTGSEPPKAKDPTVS
# Procedure, shortened: as §1
# [13] = biological target: T8, SPIC (Homo sapiens, UniProt Q8N5J4 1-248); details: protein: recombinant; tags: N-terminal GST; dsDNA, one strand shown
# T8 sequence: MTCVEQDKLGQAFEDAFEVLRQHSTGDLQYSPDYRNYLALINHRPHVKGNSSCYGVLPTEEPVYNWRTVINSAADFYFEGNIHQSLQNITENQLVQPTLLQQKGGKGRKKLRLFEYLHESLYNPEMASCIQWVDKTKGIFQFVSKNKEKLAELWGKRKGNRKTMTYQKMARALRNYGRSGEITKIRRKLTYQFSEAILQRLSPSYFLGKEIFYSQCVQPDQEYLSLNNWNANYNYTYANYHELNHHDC
# Procedure, shortened: as §1
# [14] = biological target: ELF4 (Homo sapiens, UniProt Q99607 1-663); details: protein: recombinant; tags: N-terminal GST; dsDNA, one strand shown
# Chain of ELF4 (Q99607 whole entry): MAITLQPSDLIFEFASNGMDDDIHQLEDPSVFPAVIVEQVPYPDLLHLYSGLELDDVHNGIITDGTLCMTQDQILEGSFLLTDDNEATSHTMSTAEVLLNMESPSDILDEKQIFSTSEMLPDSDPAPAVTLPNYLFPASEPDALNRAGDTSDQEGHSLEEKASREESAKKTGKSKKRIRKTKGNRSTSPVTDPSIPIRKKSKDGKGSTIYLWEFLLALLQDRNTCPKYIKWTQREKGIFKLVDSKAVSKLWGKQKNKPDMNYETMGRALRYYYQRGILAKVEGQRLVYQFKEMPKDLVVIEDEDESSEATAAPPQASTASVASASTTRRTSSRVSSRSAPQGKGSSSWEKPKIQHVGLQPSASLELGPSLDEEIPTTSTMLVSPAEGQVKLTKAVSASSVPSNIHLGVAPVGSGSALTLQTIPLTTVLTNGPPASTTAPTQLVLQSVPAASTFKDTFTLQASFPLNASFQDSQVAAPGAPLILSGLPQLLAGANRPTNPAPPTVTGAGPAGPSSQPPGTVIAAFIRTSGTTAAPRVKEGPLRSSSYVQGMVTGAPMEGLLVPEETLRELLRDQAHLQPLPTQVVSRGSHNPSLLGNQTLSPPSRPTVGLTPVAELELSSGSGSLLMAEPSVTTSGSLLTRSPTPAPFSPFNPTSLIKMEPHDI
# Procedure, shortened: as §1
# [15] = biological target: T9, ELK4 (Homo sapiens, UniProt P28324-2 1-405); details: protein: recombinant; tags: N-terminal GST; dsDNA, one strand shown
# T9 sequence: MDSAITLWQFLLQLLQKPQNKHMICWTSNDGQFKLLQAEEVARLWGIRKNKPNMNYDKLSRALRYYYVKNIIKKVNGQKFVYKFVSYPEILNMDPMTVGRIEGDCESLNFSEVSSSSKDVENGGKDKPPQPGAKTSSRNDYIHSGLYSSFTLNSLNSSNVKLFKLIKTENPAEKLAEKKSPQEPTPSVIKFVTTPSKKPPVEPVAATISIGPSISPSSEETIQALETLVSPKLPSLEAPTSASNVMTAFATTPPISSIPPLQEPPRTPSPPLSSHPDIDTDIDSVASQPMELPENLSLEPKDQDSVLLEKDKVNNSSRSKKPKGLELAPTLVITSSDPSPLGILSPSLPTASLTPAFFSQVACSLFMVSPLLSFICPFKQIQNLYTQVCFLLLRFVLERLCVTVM
# Procedure, shortened: as §1
# [16] = biological target: T10, ETV2 (Homo sapiens, UniProt O00321 1-342); details: protein: recombinant; tags: N-terminal GST; dsDNA, one strand shown
# T10 sequence: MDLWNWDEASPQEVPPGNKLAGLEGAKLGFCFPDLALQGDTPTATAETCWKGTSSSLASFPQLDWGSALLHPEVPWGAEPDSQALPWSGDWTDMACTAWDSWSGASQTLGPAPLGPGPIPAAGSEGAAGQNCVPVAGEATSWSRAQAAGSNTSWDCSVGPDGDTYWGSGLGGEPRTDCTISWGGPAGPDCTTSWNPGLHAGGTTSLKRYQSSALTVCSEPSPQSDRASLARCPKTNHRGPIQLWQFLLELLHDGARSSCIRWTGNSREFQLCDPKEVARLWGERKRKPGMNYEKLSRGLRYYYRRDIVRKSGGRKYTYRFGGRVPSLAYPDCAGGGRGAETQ
# Procedure, shortened: as §1
# [17] = biological target: T11, ELF3 (Homo sapiens, UniProt P78545 1-371); details: protein: recombinant; tags: N-terminal GST; dsDNA, one strand shown
# T11 sequence: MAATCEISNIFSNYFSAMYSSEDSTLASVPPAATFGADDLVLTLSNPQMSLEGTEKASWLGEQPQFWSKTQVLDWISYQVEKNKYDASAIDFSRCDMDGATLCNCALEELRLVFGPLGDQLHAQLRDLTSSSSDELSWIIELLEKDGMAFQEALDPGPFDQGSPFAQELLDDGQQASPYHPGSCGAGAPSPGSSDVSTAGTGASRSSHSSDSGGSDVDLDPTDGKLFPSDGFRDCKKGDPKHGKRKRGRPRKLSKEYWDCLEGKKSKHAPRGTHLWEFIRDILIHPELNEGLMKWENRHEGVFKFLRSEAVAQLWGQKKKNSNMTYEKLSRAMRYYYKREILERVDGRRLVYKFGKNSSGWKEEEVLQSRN
# Procedure, shortened: as §1
# [18] = biological target: CRX (Homo sapiens, UniProt O43186 1-299); details: protein: recombinant; tags: N-terminal GST; dsDNA, one strand shown
# Chain of CRX (O43186 whole entry): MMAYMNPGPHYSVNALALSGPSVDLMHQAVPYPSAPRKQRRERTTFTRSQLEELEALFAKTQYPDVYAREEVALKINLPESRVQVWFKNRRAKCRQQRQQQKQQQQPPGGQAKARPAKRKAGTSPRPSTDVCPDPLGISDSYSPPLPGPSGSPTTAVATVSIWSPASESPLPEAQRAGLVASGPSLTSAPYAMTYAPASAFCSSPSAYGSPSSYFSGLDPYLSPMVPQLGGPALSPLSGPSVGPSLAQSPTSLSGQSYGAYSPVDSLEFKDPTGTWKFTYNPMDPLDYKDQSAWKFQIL
# Procedure, shortened: as §1
# [19] = biological target: ETV1 (Homo sapiens, UniProt P50549 1-477); details: protein: recombinant; tags: N-terminal GST; dsDNA, one strand shown
# Chain of ETV1 (P50549 whole entry): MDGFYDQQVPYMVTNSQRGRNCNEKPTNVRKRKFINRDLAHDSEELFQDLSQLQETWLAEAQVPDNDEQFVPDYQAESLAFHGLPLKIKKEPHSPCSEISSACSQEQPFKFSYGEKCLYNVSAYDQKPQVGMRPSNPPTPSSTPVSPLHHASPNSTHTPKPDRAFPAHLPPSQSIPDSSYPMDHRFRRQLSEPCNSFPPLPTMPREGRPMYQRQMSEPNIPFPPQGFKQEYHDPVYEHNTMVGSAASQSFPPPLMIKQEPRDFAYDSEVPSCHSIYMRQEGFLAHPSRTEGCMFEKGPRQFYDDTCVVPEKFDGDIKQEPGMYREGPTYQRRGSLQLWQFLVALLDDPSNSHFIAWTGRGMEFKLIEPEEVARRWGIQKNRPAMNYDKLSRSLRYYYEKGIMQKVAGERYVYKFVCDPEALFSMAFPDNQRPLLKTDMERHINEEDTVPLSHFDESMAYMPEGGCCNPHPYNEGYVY
# Procedure, shortened: as §1
sequence,measurement,setting,value
GAATAA,binding signal,[1],"1.01 fold enrichment (6-mer frequency, TF over GST control)"
same,binding signal,[2],"1.08 fold enrichment (6-mer frequency, TF over GST control)"
same,binding signal,[3],"1.07 fold enrichment (6-mer frequency, TF over GST control)"
same,binding signal,[4],"1.06 fold enrichment (6-mer frequency, TF over GST control)"
same,binding signal,[5],"1.09 fold enrichment (6-mer frequency, TF over GST control)"
same,binding signal,[6],"1.09 fold enrichment (6-mer frequency, TF over GST control)"
same,binding signal,[7],"1.03 fold enrichment (6-mer frequency, TF over GST control)"
same,binding signal,[8],"1.11 fold enrichment (6-mer frequency, TF over GST control)"
same,binding signal,[9],"1.17 fold enrichment (6-mer frequency, TF over GST control)"
same,binding signal,[10],"1.08 fold enrichment (6-mer frequency, TF over GST control)"
same,binding signal,[11],"1.09 fold enrichment (6-mer frequency, TF over GST control)"
same,binding signal,[12],"1.62 fold enrichment (6-mer frequency, TF over GST control)"
same,binding signal,[13],"1.17 fold enrichment (6-mer frequency, TF over GST control)"
same,binding signal,[14],"1.13 fold enrichment (6-mer frequency, TF over GST control)"
same,binding signal,[15],"1.04 fold enrichment (6-mer frequency, TF over GST control)"
same,binding signal,[16],"1.13 fold enrichment (6-mer frequency, TF over GST control)"
same,binding signal,[17],"1.12 fold enrichment (6-mer frequency, TF over GST control)"
same,binding signal,[18],"1.57 fold enrichment (6-mer frequency, TF over GST control)"
same,binding signal,[19],"1.03 fold enrichment (6-mer frequency, TF over GST control)"
